From PubChem BioAssay (Tox21)
Records with an inconclusive call do not appear. A call without a number means that no potency is given here. Some structures have more than one record in an assay (separate samples or runs), and their calls can disagree. Activity calls are given as the source filed them. Unless noted, the call rests on the fitted dose curve; in most records, active means well fitted curve in the direction sought with a large enough effect in the repeat runs; inconclusive means weak or mixed curves; inactive means no such curve, though single readings can be large; an effect the other way counts as inactive or inconclusive.

Experiments:
[1] = qHTS assay to identify small molecule agonists of the androgen receptor (AR) signaling pathway in the presence of an antagonist - cell viability counter screen (AID 1259379); further: nearly all actives have a fitted effect of over 25% in size; further: potency means the concentration at half of the fitted maximal effect
Method in brief: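 In MDA-kb2 cells (human breast carcinoma, MMTV-luciferase), compounds at 15 concentrations plus 3.0uM nilutamide; 16 hr, 37C, 0% CO2; CellTiter-Fluor fluorescence read for viability.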

[2] = qHTS assay to identify small molecule agonists of the estrogen receptor beta (ER-beta) signaling pathway - cell viability counter screen (AID 1259380); further: nearly all actives have a fitted effect of over 30% in size; further: potency means the concentration at half of the fitted maximal effect
Method in brief: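 Viability of ER-beta-UAS-bla HEK293T cells was determined by CellTiter-Glo luminescence following 16 hr treatment with test compounds at 37C.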

[3] = qHTS assay to identify small molecule antagonists of the estrogen receptor beta (ER-beta) signaling pathway - cell viability counter screen (AID 1259382); further: nearly all actives have a fitted effect of over 55% in size; further: potency means the concentration at half of the fitted maximal effect
Method in brief: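 Tox21 10K library tested in qHTS format on ER-beta-bla HEK293T cells stimulated with 1nM E2; 16 hr treatment at 37C. Same-well CellTiter-Glo luminescence served as the cell viability measure.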

[4] = molecular target: Estrogen receptor (Homo sapiens) (UniProt P03372); test: qHTS assay to identify small molecule agonists of the estrogen receptor alpha (ER-alpha) signaling pathway in the presence of an antagonist (AID 1259383; calls by dose curve; further: nearly all actives have a fitted effect of over 15% in size; further: potency means the concentration at half of the fitted maximal effect; on activation: top concentration of the series differs between compounds)
Method in brief: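 In VM7Luc4E2 cells, 4,000 per well, compounds at 15 concentrations were co-incubated 22hr at 37C with 10.0nM final ICI-182,780. Luminescence from the stably transfected 4×ERE-luciferase reporter was recorded 30min after ONE-Glo addition.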

[5] = qHTS assay to identify small molecule agonists or antagonists of the thyroid stimulating hormone receptor (TSHR) signaling pathway - wild type cell line counter screen (AID 1259384; calls by dose curve)
Method in brief: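 Wild-type Hek293 cells, 800/well, 18 h at 37C, then compound with Ro20-1724 for 30 min RT. cAMP by HTRF (cAMP-d2/anti-cAMP cryptate), 1 h RT, fluorescence read. 15 concentrations, triplicates.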

[6] = qHTS assay to identify small molecule agonists of the estrogen receptor alpha (ER-alpha) signaling pathway in the presence of an antagonist - cell viability counter screen (AID 1259386);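 further: cells exposed to compounds for 22 h at 37 °C before the viability read; nearly all actives have a fitted effect of over 30% in size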; further: potency means the concentration at half of the fitted maximal effect
Method in brief: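 Fluorescent CellTiter-Fluor viability signal from VM7Luc4E2 cells, with the reagent added during the final hour of a 22hr compound exposure at 37C in the presence of 10.0nM ICI-182,780.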

[7] = qHTS assay to identify small molecule antagonists of the progesterone receptor (PR) signaling pathway - cell viability counter screen (AID 1346798); further: nearly all actives have a fitted effect of over 50% in size; further: potency means the concentration at half of the fitted maximal effect
Method in brief: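 Same-well multiplex: after 16 hr at 37C with compound and R5020 stimulation, HEK293T cells carrying a UAS-bla reporter received LiveBLAzer substrate (2 hr RT), then CellTiter-Glo (30 min RT) for luminescent viability.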

[8] = qHTS assay to identify small molecule agonists of the progesterone receptor (PR) signaling pathway - cell viability counter screen (AID 1346799; calls by dose curve; further: nearly all actives have a fitted effect of over 45% in size; further: potency means the concentration at half of the fitted maximal effect)
Method in brief: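 Counter screen for cytotoxicity: compound-treated PR-UAS-bla HEK293T cells (16 hr, 37C, 5% CO2) were assayed with CellTiter-Glo, luminescence measured after 30 min at room temperature.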

[9] = qHTS assay to identify small molecule agonists of the TGF-beta/Smad signaling pathway - cell viability counter screen (AID 1346829); further: nearly all actives have a fitted effect of over 45% in size; further: potency means the concentration at half of the fitted maximal effect
Method in brief: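 SBE-bla HEK 293T cells plated overnight, compound exposure 5 hr at 37 C. Viability read in the same wells by CellTiter-Glo luminescence after 30 min at room temperature, following the beta-lactamase read.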

[10] = molecular target: Thyrotropin-releasing hormone receptor (Homo sapiens) (UniProt P34981); test: qHTS assay to identify small molecule antagonists of the thyrotropin-releasing hormone receptor (TRHR) signaling pathway (AID 1346877; active means well fitted inhibition curve with a large enough effect in the repeat runs, not every such curve was filed as active; further: series mostly up to about 51 µM)
Method in brief: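 In this cell-based calcium flux format, HEK293 cells expressing TRHR received test compound for 5 min before the agonist TRH (1 nM final). Dye loading lasted 2 h at 37 °C.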

[11] = molecular target: Thyrotropin-releasing hormone receptor (Homo sapiens) (UniProt P34981); test: qHTS assay to identify small molecule agonists of the thyrotropin-releasing hormone receptor (TRHR) signaling pathway (AID 1346891; calls by dose curve; further: series mostly up to about 58 µM)
Method in brief: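 Agonist-mode calcium mobilisation screen: TRHR-transfected HEK293 cells cultured overnight (18 h), dye-loaded for 2 h at 37 °C, exposed to compounds, and monitored by fluorescence for 3 min.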

[12] = Human pregnane X receptor (PXR) small molecule agonists, qHTS cell viability counter screen (AID 1346977); further: nearly all actives have a fitted effect of over 50% in size; further: potency means the concentration at half of the fitted maximal effect
Method in brief: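 Measures live-cell protease fluorescence (CellTiter-Fluor) in PXR-Luc HepG2 cells treated 24hr with compounds at 37C. Cells had 5hr to attach before pin transfer of DMSO solutions.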

[13] = molecular target: Thyrotropin receptor (Homo sapiens) (UniProt P16473); test: qHTS assay to identify small molecule antagonists of the thyroid stimulating hormone receptor (TSHR) signaling pathway (AID 1259385; calls by dose curve; further: nearly all actives have a fitted effect of over 20% in size; further: potency means the concentration at half of the fitted maximal effect)
Method in brief: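 TSHR-HEK293 cells (800/well) plated 18 h, then compounds with Ro20-1724 and TSH at 1.5 ng/mL final, 30 min at room temperature. cAMP quantified by HTRF (cAMP-d2/anti-cAMP-cryptate, 1 h); 15 concentrations in triplicate.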

[14] = molecular target: Progesterone receptor (Homo sapiens) (UniProt P06401); test: qHTS assay to identify small molecule antagonists of the progesterone receptor (PR) signaling pathway (AID 1346795; active means well fitted inhibition curve with a large enough effect in the signal ratio in the repeat runs, not every such curve was filed as active; the % refers to the signal ratio; further: potency means the concentration at half of the fitted maximal effect)
Method in brief: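 HEK293T PR-UAS-bla reporter cells in charcoal-stripped serum (2%) received compound after a 6 hr settling period, followed by R5020 agonist at 1 nM final; 16 hr incubation preceded the FRET substrate step and fluorescence measurement.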

[15] = qHTS assay to identify small molecule antagonists of the TGF-beta/Smad signaling pathway - cell viability counter screen (AID 1346824); further: nearly all actives have a fitted effect of over 50% in size; further: potency means the concentration at half of the fitted maximal effect
Method in brief: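 SBE-bla HEK 293T cells, incubated overnight, then compound plus 0.25 ng/mL TGF-beta1 (stock added) for 5 hr at 37 C. Viability was read in the same wells by CellTiter-Glo luminescence after 30 min at room temperature.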

[16] = Caspase-3/7 induction in HepG2 cells by small molecules, qHTS assay (AID 1346978); further: nearly all actives have a fitted effect of over 15% in size; further: potency means the concentration at half of the fitted maximal effect
Method in brief: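 Wild-type HepG2 cells, 2,000/well, settled 5 hr at 37 C and 5% CO2, then compound-treated for 17 hr; caspase-3/7 activity read by luminescent Caspase-Glo 3/7 after 30 min at room temperature.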

[17] = qHTS assay to identify small molecule agonists of the TGF-beta/Smad signaling pathway (AID 1346859; active means well fitted activation curve with a large enough effect in the signal ratio in the repeat runs, not every such curve was filed as active; the % refers to the signal ratio; further: series mostly up to about 77 µM)
Method in brief: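 Smad-responsive beta-lactamase reporter cells (HEK 293T) received compounds from DMSO stocks after overnight attachment, were incubated 5 hr, then treated 2 hr with FRET substrate before dual-emission fluorescence measurement (405 nm excitation).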

[18] = molecular target: Progesterone receptor (Homo sapiens) (UniProt P06401); test: qHTS assay to identify small molecule agonists of the progesterone receptor (PR) signaling pathway (AID 1346784; calls by dose curve; further: nearly all actives have a fitted effect of over 30% in size)
Method in brief: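 Agonist mode, quantitative HTS format in a HEK 293T line expressing a UAS-controlled beta-lactamase reporter; 16 hr compound exposure at 37C in 2% charcoal-stripped FBS, then LiveBLAzer B/G FRET fluorescence.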

Sequence of Estrogen receptor (Homo sapiens) (P03372 whole entry, looked up): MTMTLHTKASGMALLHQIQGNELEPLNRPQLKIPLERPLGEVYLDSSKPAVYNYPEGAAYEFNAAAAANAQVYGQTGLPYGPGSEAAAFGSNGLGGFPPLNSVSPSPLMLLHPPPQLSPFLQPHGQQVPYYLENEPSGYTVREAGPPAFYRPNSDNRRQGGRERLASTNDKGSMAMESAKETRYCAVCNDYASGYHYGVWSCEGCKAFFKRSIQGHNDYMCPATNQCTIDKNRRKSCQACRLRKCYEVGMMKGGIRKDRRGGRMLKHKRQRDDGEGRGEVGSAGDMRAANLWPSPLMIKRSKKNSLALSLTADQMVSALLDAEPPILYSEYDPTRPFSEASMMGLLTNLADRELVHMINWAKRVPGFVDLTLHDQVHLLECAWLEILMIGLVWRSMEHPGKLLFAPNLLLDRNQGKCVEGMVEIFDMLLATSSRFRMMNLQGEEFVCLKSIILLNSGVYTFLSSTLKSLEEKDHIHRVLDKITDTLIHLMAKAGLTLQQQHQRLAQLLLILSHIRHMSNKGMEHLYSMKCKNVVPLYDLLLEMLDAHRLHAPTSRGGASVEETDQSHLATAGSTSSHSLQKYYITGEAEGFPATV
Sequence of Thyrotropin-releasing hormone receptor (Homo sapiens) (P34981 whole entry, looked up): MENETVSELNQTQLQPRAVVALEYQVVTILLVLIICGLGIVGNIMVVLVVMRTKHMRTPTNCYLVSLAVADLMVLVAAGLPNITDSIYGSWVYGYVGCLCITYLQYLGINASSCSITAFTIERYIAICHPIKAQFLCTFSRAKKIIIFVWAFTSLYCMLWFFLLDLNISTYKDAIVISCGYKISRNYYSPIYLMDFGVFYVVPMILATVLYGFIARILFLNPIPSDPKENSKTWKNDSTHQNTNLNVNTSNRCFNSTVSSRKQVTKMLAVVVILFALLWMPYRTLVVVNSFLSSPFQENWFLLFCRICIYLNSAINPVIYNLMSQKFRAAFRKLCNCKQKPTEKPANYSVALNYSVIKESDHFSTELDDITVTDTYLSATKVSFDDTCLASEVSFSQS
Sequence of Progesterone receptor (Homo sapiens) (P06401 whole entry, looked up): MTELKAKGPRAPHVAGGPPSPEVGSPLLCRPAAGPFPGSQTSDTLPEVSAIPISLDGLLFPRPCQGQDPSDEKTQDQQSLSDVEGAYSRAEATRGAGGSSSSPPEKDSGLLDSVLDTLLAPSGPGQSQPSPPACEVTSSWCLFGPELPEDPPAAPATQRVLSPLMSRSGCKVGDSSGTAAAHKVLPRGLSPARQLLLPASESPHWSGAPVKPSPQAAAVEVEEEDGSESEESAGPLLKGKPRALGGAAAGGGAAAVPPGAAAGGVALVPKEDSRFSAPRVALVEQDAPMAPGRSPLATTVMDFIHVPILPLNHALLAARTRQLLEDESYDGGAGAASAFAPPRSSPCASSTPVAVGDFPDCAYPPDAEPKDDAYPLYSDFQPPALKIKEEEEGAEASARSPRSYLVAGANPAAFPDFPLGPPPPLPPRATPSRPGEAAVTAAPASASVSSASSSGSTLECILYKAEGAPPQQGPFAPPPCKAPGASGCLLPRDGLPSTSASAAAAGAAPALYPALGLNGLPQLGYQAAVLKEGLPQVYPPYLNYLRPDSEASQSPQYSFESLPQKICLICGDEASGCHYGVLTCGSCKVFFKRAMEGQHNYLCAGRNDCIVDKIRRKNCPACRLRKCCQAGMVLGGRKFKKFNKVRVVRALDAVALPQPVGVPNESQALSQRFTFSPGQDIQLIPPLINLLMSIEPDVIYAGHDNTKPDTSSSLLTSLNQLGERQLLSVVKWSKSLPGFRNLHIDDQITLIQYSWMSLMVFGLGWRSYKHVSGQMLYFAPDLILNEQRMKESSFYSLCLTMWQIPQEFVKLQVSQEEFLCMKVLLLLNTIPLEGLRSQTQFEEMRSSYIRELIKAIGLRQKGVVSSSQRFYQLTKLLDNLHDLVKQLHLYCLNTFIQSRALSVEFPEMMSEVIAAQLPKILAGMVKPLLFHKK
Sequence of Thyrotropin receptor (Homo sapiens) (P16473 whole entry, looked up): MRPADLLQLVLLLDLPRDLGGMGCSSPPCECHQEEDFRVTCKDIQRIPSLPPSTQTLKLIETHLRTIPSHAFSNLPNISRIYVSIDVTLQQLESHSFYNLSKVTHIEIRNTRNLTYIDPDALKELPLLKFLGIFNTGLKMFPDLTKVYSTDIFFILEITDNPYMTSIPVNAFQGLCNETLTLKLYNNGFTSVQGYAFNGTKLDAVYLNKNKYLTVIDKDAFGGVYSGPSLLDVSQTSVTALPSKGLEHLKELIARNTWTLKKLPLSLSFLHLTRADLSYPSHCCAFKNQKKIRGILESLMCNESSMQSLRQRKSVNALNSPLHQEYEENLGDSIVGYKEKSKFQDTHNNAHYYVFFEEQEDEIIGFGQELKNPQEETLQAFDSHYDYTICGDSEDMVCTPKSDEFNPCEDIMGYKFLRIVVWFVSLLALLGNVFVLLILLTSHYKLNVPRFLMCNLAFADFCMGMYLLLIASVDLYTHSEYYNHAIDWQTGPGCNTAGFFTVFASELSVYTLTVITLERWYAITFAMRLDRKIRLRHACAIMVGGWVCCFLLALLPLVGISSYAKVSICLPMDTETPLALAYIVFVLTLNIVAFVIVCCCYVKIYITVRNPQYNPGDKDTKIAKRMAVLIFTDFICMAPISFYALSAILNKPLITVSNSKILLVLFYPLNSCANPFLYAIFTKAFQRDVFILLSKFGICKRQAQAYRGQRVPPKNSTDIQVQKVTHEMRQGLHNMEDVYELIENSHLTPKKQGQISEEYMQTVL

Compound | Potency [1] | Potency [2] | Potency [3] | Potency [4] | outcome [5] | Potency [6] | Potency [7] | Potency [8] | Potency [9] | Potency [10] | Potency [11] | Potency [12] | Potency [13] | Potency [14] | Potency [15] | Potency [16] | outcome [17] | Potency [18]
C=CC(=O)OCC(COC(=O)C=C)(COC(=O)C=C)COC(=O)C=C | 12.2 µM (active) | 7.7 µM (active) | 9.69 µM (active) | inactive | inactive | 13.7 µM (active) | 17.2 µM (active) | 19.3 µM (active) | 49 µM (active) | inactive | inactive | 12.2 µM (active) | – | – | – | – | – | –
CC(c1ccc(O)cc1)c1ccc(O)cc1 | inactive | 40.6 µM (active) and inactive | 45.5 µM (active) and inactive | – | inactive | inactive | – | – | inactive | inactive | inactive | inactive | inactive | 6.86 µM (active) | inactive | inactive | – | –
CC(C)C1CCC(Cc2ccc(Cl)cc2)C1(O)Cn1cncn1 (configuration not stated) | 67.9 µM (active) | 67.9 µM (active) | 67.9 µM (active) | inactive | inactive | – | – | – | – | – | inactive | 48.1 µM (active) | – | 3.4 µM (active) | 54.4 µM (active) | 67.9 µM (active) | – | –
O=C(CBr)c1ccc(O)cc1 | inactive | inactive | inactive | – | inactive | inactive | – | – | inactive | inactive | inactive | inactive | inactive | – | – | inactive | inactive | –
N#Cc1ccccc1Cl | inactive | inactive | inactive | – | inactive | inactive | inactive | inactive | inactive | inactive | inactive | inactive | inactive | inactive | inactive | inactive | inactive | inactive
CCCN(CCC)c1c([N+](=O)[O-])cc(S(N)(=O)=O)cc1[N+](=O)[O-] | 51.8 µM (active) | 23.1 µM (active) | 54.9 µM (active) | 65.2 µM (active) | inactive | – | – | – | 58.6 µM (active) | – | – | 50.1 µM (active) | – | – | – | 57.2 µM (active) | – | –
BrCBr | inactive | inactive | inactive | inactive | – | inactive | inactive | inactive | inactive | inactive | inactive | inactive | – | inactive | inactive | – | inactive | inactive
Cc1cc(C)c(C2=C(OC(=O)CC(C)(C)C)C3(CCCC3)OC2=O)c(C)c1 | inactive | inactive | inactive | inactive | – | inactive | inactive | inactive | inactive | – | – | inactive | – | – | inactive | inactive | inactive | –
O=[N+]([O-])c1cc(C(F)(F)F)c(Cl)c([N+](=O)[O-])c1Cl | 27.3 µM (active) | 27.3 µM (active) | 30.6 µM (active) | inactive | – | 54.5 µM (active) | 54.5 µM (active) | – | 49 µM (active) | inactive | inactive | 27.3 µM (active) | 61.1 µM (active) | – | 49 µM (active) | 21.7 µM (active) | – | –
CCS(=O)(=O)c1cccnc1S(=O)(=O)NC(=O)Nc1nc(OC)cc(OC)n1 | inactive | inactive | inactive | – | inactive | inactive | inactive | inactive | inactive | inactive | inactive | inactive | inactive | inactive | inactive | inactive | inactive | inactive
Oc1ccc(I)cc1 | inactive | inactive | inactive | inactive | inactive | inactive | inactive | inactive | inactive | – | – | inactive | – | 61.1 µM (active) | inactive | – | inactive | –
C[C@]12CC[C@@H]3c4ccc(OC(=O)N(CCCl)CCCl)cc4CC[C@H]3[C@@H]1CC[C@@H]2O | inactive | inactive | inactive | – | inactive | inactive | inactive | – | inactive | inactive | inactive | inactive | inactive | – | – | inactive | inactive | –
Oc1ccccc1Br | inactive | inactive | inactive | inactive | – | inactive | – | inactive | inactive | – | – | inactive | – | inactive | inactive | inactive | – | –
CC(=[OH+])/C=C(/C)[O-].CC(=[OH+])/C=C(\C)[O-].CC(=[OH+])/C=C(\C)[O-].[Fe] | inactive | inactive | inactive | inactive | – | inactive | inactive | inactive | inactive | – | – | inactive | – | – | inactive | – | inactive | inactive
Cl/C=C\CCl | inactive | inactive | inactive | – | inactive | inactive | inactive | inactive | inactive | – | – | inactive | inactive | inactive | inactive | inactive | inactive | –
